Screening data (PubChem)
G9a block: blocks human histone lysine methyltransferase G9a. G9a H3K9 monomethylation, AlphaScreen, 2 h. Potency, µM (top dose mostly 102 µM), without a hit: top-dose activity, negative = inhibition, actives largely listed as inhibitors. 350,000 tested, 8.8% active. AID 504332; also: % is scaled to controls: 0 for no effect and ±100 for the full control effect; nearly all actives have a fitted effect of over 75% in size
Target sequence (Q96KQ7 913-1193 limits assumed): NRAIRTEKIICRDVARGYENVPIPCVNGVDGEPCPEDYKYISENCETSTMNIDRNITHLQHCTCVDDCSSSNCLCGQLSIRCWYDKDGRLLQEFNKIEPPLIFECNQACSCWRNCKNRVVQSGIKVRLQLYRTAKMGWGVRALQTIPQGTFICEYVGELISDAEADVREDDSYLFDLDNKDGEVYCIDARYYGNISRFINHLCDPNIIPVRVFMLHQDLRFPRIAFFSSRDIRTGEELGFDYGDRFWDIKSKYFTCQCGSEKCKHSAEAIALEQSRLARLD
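Quantitative HTS format: methyltransferase activity on a biotin-tagged H3K9 peptide is measured by AlphaScreen, using a rabbit anti-monomethyl-H3K9 antibody with streptavidin donor and anti-IgG acceptor beads. Final levels are 20 nM enzyme, 500 nM peptide, 20 uM SAM; 2 h RT.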
Sfp inh: inhibitors of Bacillus subtilis Sfp phosphopantetheinyl transferase; Biochemical Sfp PPTase activity, qHTS; 310,000 tested, 3.5% active; Potency, µM, inactives show largest response in the series, negative = inhibition, most hits filed as inhibitors; AID 1490;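 also: the enzyme is Sfp with the accession as filed and its product quenches rhodamine fluorescence; 0% = enzyme reaction without inhibitor and -100% = no enzyme wells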
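Compounds were incubated with enzyme (final 15 nM) for 15 min at room temperature before substrate addition started the reaction. Fluorescence at 525 nm excitation, 598 nm emission was recorded immediately and after 30 minutes.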
HP1b binding inh: inhibitors of HP1-beta chromodomain binding to methylated histone tails. AID 540317. P83916. AlphaScreen HP1-beta / biotin-H3K9me3 peptide binding. 390,000 tested, 0.56% active. Potency, µM (top dose mostly 114 µM), for the others: at the top dose activity change, negative = inhibition, hits mostly inhibitors; also: nearly all actives have a fitted effect of over 70% in size
Target sequence (P83916 whole entry, looked up): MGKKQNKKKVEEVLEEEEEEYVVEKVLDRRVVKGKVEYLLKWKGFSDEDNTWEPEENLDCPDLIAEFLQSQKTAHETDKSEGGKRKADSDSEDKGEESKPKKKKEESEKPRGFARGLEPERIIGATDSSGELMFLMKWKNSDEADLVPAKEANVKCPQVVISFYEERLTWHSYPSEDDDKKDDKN
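Compound inhibition of the preformed complex between 50 nM HP1-beta and 50 nM biotinylated H3K9me3 peptide was read by AlphaScreen. Buffer was PBS pH 7.4 with 0.01% Tween-20. Incubations ran 30 min at room temperature, with 10 ug/mL donor/acceptor beads.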
JMJD2A Tudor inh: JMJD2A Tudor domain (human) inhibition. O75164. Potency, µM (titrated, usually from 114 µM), without a hit: top-dose activity change, negative = inhibition, actives largely listed as inhibitors. 390,000 tested, 4.4% active. AlphaScreen JMJD2A-Tudor / H3K4me3 peptide binding; also: % is scaled to controls: 0 for no effect and ±100 for the full control effect; nearly all actives have a fitted effect of over 50% in size
BAZ2B inh: inhibitors of human BAZ2B bromodomain. Q9UIF8. AlphaScreen BAZ2B-H3K14Ac peptide displacement. Potency, µM (highest dose often 114 µM), without a hit: at the highest dose activity change, negative = inhibition, actives largely listed as inhibitors. 360,000 tested, 4.4% active; also: % is scaled to controls: 0 for no effect and ±100 for the full control effect; nearly all actives have a fitted effect of over 60% in size
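Protein-peptide AlphaScreen: BAZ2B 50 nM, b-H3K14Ac 50 nM, 1x PBS pH 7.4 + 0.01% Tween-20. Preincubation 30 min RT; cpd 30 min RT (top 110 uM); beads 20 min RT, light-protected.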
* = called active by the depositor; u = inconclusive; x = no result shown; [ ] = another dose, or the depositor's remark. Only some compounds are listed: those with a hit (about 12% of all), similar ones and a draw of the others. Calls follow the shape of the dose curve; as a rule, active = well fitted curve in the direction sought with a large enough effect; inconclusive = small, poorly fitted or top-dose-only effect, or another doubt; inactive = no such curve, though single readings can be large; an effect the other way counts as inactive or inconclusive. Potency is read from the fitted curve at half-maximal effect.

SMILES	G9a block	Sfp inh	HP1b binding inh	JMJD2A Tudor inh	BAZ2B inh
Cc1cccc(C(=O)OCc2cc(=O)oc3c(C)c(C)ccc23)c1O	39.8µM*	12.7%	31.5%	-6.5%	-20.9%
Cn1c(SCC(=O)Nc2nncs2)nnc1C1CC1	x	-2.1%	-34.2%	56.2µM*	50.1µM*
C(=N\N1CCN(Cc2ccccc2)CC1)/c1ccc(-c2ccccc2)cc1	-8.0%	5.8%	20.3%	-21.8%	-12.4%
Fc1cccc(F)c1-c1nc2c(s1)CCc1onc(-c3ccc(Br)cc3)c1-2	x	x	-6.2%	-14.2%	x
CCc1ccc(N2C(=O)CS(=O)(=O)C23C(=O)N(Cc2ccccc2F)c2ccccc23)cc1 (stereo not given)	-31.7%[59 µM]	x	24.7%	-12.9%	2.0%[57.1 µM]
Fc1cccc(F)c1/C=N/NC(=S)Nc1cccnc1	14.8%	-4.6%	38.9%	-9.1%	-11.0%
OC(c1cccc(Cl)c1)c1nccc2ccccc12 (stereo not given)	39.8µM*	2.1%	39.1%	-29.9%	-31.3%
CC1CN(C(=O)/C(=C/c2ccco2)NC(=O)c2ccccc2)CC(C)O1 (stereo not given)	35.5µM*	16.4%	0.3%	-10.6%	-2.9%
O=C(CSc1nc2ncc(Cl)cc2[nH]1)c1ccc2c(c1)OCO2	u	10.3%	22.2%	-16.6%	-20.8%
CCCc1nc(C)cc(N2CCN(c3ccccc3)CC2)n1	50.1µM*	u	46.9%	-20.4%	-33.4%
O=C(O)/C=C/C(=O)Nc1ccc(C(=O)c2ccccc2)cc1	-37.2%	0.9%	25.8%	-19.7%	-12.9%
CCOC(=O)C1=C(N)Oc2cc(O)ccc2C1c1ccc([N+](=O)[O-])cc1 (stereo not given)	39.8µM*	25.1µM*	-19.3%	50.1µM*	u
CCCC[C@@H]1CNC(=S)N1CCC12CC3CC(CC(C3)C1)C2	13.1%[59 µM]	6.6%	36.7%	-31.4%	-13.0%
CCOc1cc(/C=C2\C(=O)ON=C2c2ccccc2)ccc1OC	12.7%[2.33 µM]	28.2µM*	19.3%	-13.7%	-29.3%
Cc1ccc(Cl)cc1N1CCN(CC(O)COCc2ccco2)CC1 (stereo not given)	11.2µM*	u	u	7.08µM*	50.1µM*
Cc1cccc(NC(=O)CSCC(=O)N(C)CCOc2ccc(Cl)cc2)c1	56.2µM*	x	23.3%	-10.3%	-3.3%
Cc1ccccc1CSc1nnc(-c2ccccn2)n1C	-4.0%	2.7%	31.6%	-4.8%	79.4µM*
CCCC(C1=C(O)CC(C)(C)CC1=O)C1C(=O)CC(C)(C)CC1=O (stereo not given)	28.2µM*	-29.2%	55.4%	-2.2%	-2.7%
COc1ccc(CNc2nc3ccccc3n2CCN2CCCCC2)c(OC)c1	u	u	10.8%	-20.1%	u
Cc1ccsc1C1CC(=O)Nc2ccccc2S1 (stereo not given)	-4.6%	6.4%	31.2%	-14.8%	-24.2%
Cc1ccc2c(c1)c(C)c(C)n2CC(O)Cn1nnc2ccccc21 (stereo not given)	u	0.1%	u	u	u
CCCn1c(/N=C/c2c[nH]c3ccccc23)nc2ccccc21	9.2%[12.7 µM]	1.4%	-32.2%	63.1µM*	u
CCN(CC)CCNCc1cc(Cl)c(OCC(=O)Nc2ccccc2)c(OC)c1	44.7µM*	4.8%	45.3%	-2.3%	-31.1%
CC(C)c1ccc(NC(=O)C(NS(=O)(=O)c2ccc3c(c2)CCC(=O)N3)c2ccccc2)cc1 (stereo not given)	-4.1%[59 µM]	x	6.0%	-26.6%	-11.7%
C#CCn1c(/C=C/c2ccc(Cl)cc2)nc2ccccc21	161.0%[59 µM]	x	195.4%	104.0%	112.2%
SMILES	G9a block	Sfp inh	HP1b binding inh	JMJD2A Tudor inh	BAZ2B inh
O=C(Cn1c(-c2ccccc2)noc1=O)Nc1ccc(N2CCCCCC2)cc1	u	10.7%	u	22.4µM*	22.4µM*
OC(COc1ccccc1)CN1CCN(C(c2ccccc2)c2ccccc2)CC1 (stereo not given)	11.0%	8.1%	8.6%	-32.6%	u
Cc1ccc(NC(=O)C(=O)NN)cc1	50.1µM*	5.3%	19.4%	-13.0%	u
COc1ccc(NC(=O)c2cnc3cc(C)ccn3c2=O)c(OC)c1	3.4%[59 µM]	x	29.9%	-11.3%	-12.6%
Cc1ccc(N(CC(=O)NCCc2ccccc2)S(=O)(=O)N(C)C)cc1	-26.9%[59 µM]	x	20.2%	-16.6%	-0.6%
COCCn1c(SCC(=O)Nc2ccc(Br)cc2)nc2c([nH]c3ccccc32)c1=O	11.4%[59 µM]	x	27.1%[57 µM]	-8.1%	5.6%
CCc1cc(C(=O)Nc2cc(Cl)ccc2N2CCN(C)CC2)sc1C	u	x	1.6%	-23.1%	-5.7%
C=CCN1CN(S(=O)(=O)c2cccc(Cl)c2)c2nc3ccccc3nc21	79.4µM*	-0.4%	36.0%	-3.9%	-29.7%
COC(=O)c1cc(NC(=O)c2cccc(C(F)(F)F)c2)c(=O)oc1C/C=N/OCc1cccc(Cl)c1Cl	39.8µM*	0.0%	-20.9%	-21.2%[11.4 µM]	-6.2%
Cc1ccc2c(C)c(C(=O)Nc3ccc(S(=O)(=O)Nc4onc(C)c4C)cc3)oc2c1	70.8µM*	13.5%	-11.7%	-32.4%	u
CCCS(=O)(=O)N1CCCC(C(=O)Oc2ccc(OC)cc2)C1 (stereo not given)	62.0%	15.0%	35.7%	4.1%	4.3%
COC(=O)N/N=C/c1ccc(OC(=O)/C=C/c2ccco2)cc1	x	-17.8%	-20.6%	u	70.8µM*
CCCCCCCCCCCCCCCC[N+](C)(C)CCN(Cc1ccc(OC)cc1)c1ncccn1	-32.9%[59 µM]	14.1µM*	-24.8%	u	9.3%
O=C(CNC(=O)c1ccccc1)NCC(O)c1ccc([N+](=O)[O-])cc1 (stereo not given)	10.9%	1.3%	17.7%	-11.0%	0.4%
CC(C)CC1=C/C(=C/c2ccc(-c3ccccc3)o2)C(=O)O1	12.6µM*	u	u	u	44.7µM*
Nc1ccccc1-c1nnc(SCC(=O)Nc2ccccc2OC(F)F)[nH]c1=O	x	x	20.5%	-7.6%	x
CCOc1ccc(-c2cc(-c3nc(-c4cc(OC)c(OC)c(OC)c4)no3)[nH]n2)cc1Cl	-2.6%[59 µM]	x	39.4%	-6.8%	0.7%
Cc1ccnc(NC(=S)NC(=O)/C=C/c2ccco2)c1	u	-15.3%	30.4%	-27.3%	u
CCc1ccccc1NC(=O)c1cnn2c(C(F)(F)F)cc(-c3ccc(OC)c(OC)c3)nc12	-42.9%[59 µM]	x	29.9%	-18.2%	-10.2%
O=C(Nc1ccc(Br)cn1)c1coc(=O)c(Br)c1	50.1µM*	3.3%	12.6%	-6.6%	u
Cn1cnc2nc[nH]c2c1=S	x	x	12.0%	3.55µM*	x
C(=C\c1ccccc1)/CSc1nnc(-c2ccncc2)n1Cc1ccco1	u	50.1µM*	-0.8%	-28.6%	-6.9%
COc1ccc([C@H]2CC(=O)C=C(c3ccc(C)c([N+](=O)[O-])c3)C2)cc1	-0.1%[0.501 µM]	x	24.0%	-28.3%	-37.1%
